Shown are actives, neighbours in structure and some others; about 17% of the full set was active somewhere.
DT40 TDP1 no CPT – qHTS for Inhibitors of human tyrosyl-DNA phosphodiesterase 1 (TDP1): qHTS in cells in absence of CPT. DT40 Tdp1-/- hTDP1 cells, no CPT, ATP luminescence, 48 h. Potency, µM (highest dose often 46.2 µM), hits mostly inhibitors. 15% of 420,000 active; note: nearly all actives have a fitted effect of over 55% in size
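Readout: luminescence from CellTiter-Glo after 30 min in the dark at RT. Cells: DT40 Tdp1-/- with stable hTDP1, 400/well. Exposure: compounds alone, ≥48 hr, 37 °C.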
DT40 TDP1 CPT – qHTS for Inhibitors of human tyrosyl-DNA phosphodiesterase 1 (TDP1): qHTS in cells in presence of CPT. chicken DT40 Tdp1-/-;hTDP1 cells + 20 nM CPT, ATP luminescence, 48 h. Potency, µM (titrated, usually from 46.2 µM), usual class: inhibitors. 12% of 420,000 active; note: nearly all actives have a fitted effect of over 55% in size
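Chicken DT40 Tdp1-/- cells stably complemented with human TDP1 were seeded at 400 cells/well in medium containing 20 nM camptothecin, exposed to pin-transferred compounds, and grown at 37 °C for at least 48 hr. Viability was read as ATP luminescence.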
TDP1 inh – qHTS Assay for Inhibitors of Tyrosyl-DNA Phosphodiesterase (TDP1) | Tyrosyl-DNA phosphodiesterase 1 (Homo sapiens), Q9NUW8 | recombinant TDP1, AlphaScreen DNA substrate cleavage | Potency, µM (doses to about 130 µM), actives largely listed as inhibitors | 0.28% of 350,000 active | AID 485290, 2010; note: nearly all actives have a fitted effect of over 40% in size
Target sequence (Q9NUW8 whole entry, looked up): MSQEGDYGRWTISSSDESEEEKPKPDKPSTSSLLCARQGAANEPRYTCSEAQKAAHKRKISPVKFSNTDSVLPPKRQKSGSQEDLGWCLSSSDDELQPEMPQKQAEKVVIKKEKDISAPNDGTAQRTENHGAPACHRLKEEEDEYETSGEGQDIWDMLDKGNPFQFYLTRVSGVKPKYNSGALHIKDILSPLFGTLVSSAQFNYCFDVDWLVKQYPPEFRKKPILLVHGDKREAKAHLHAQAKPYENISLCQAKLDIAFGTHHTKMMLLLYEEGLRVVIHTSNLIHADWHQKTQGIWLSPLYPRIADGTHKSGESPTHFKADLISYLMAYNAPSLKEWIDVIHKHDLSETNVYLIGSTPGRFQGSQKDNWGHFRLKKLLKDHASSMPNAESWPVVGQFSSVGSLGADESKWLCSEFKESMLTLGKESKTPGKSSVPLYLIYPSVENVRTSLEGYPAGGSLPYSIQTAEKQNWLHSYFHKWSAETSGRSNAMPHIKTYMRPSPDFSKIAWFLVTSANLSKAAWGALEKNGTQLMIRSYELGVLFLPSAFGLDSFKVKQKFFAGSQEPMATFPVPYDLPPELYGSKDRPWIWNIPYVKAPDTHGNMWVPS
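Signal: AlphaScreen proximity between streptavidin donor and anti-FITC acceptor beads on intact substrate. Reaction: Tdp1 1 nM, substrate 15 nM final, 5 min RT after 15 min compound preincubation.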
ClpP mod – qHTS Assay for Activators of ClpP | 1.9% of 340,000 active | purified B. subtilis ClpP, FRET peptide cleavage, 20 min | Potency, µM (doses to about 57.5 µM); active = well fitted falling curve with a large enough effect; inconclusive = small, poorly fitted or top-dose-only effect; inactive = no such curve, though single readings can be large or run the other way; note: the source files actives as falling curves though it sought activators and does not explain the sign; nearly all actives have a fitted effect of over 65% in size
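FRET quenching reversal measured ClpP activation: 10 microg/mL B. subtilis ClpP at pH 8 with the FRET-FV decapeptide, read at 430 nm after 320 nm excitation. The 20-min minus 0-min signal was scaled between DMSO/no-enzyme wells and ADEP (5.8 microM final).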
A number is an active result; i = inactive; ? = inconclusive; nt = no result given; [ ] = dose if it differs, or a comment. Unless noted, calls come from the whole dose curve; as a rule, active = well fitted curve in the direction sought with a large enough effect; inconclusive = small, poorly fitted or top-dose-only effect, or another doubt; inactive = no such curve, though single readings can be large; an effect the other way counts as inactive or inconclusive.

SMILES	DT40 TDP1 no CPT	DT40 TDP1 CPT	TDP1 inh	ClpP mod
CNc1ccccc(-c2ccc3ccccc3n2)c1=O	23µM	?	i	i
COc1ccccc1NS(=O)(=O)c1ccc2c(c1)OCCO2	i	i	i	nt
CN(C)c1ccc(/C=C/C(=O)c2ccc3c(c2)OCCO3)cc1[N+](=O)[O-]	i	i	i	nt
O=C(NC1CCCCCC1)c1c(O)nc2sccn2c1=O	14.6µM	16.4µM	nt	i
COc1cccc(N2CCN(C(=O)c3ccc4nc(N5CCCCC5)sc4c3)CC2)c1	16µM	?	i	i
COc1ccc(CCNC(=O)Cc2c(C)c3c(cc(C)c4c(C)coc43)oc2=O)cc1OC	20.6µM	18.4µM	i	i
COc1cccc(-n2c(=O)c3sc4ccccc4c3n(CC(=O)Nc3ccccc3OC)c2=O)c1	14.6µM	9.2µM	i	i
CC(=O)OCCn1c2nc(=O)[nH]c(=O)c-2nc2cc(C)c(C)cc21	?	?	3.55µM	i
O=CN1CCN(C(=O)CC(c2ccccc2)c2cc(Br)ccc2O)CC1 (stereo unspecified)	i	i	i	i
CC(Oc1ccccc1)C(=O)Nc1nnc2n1CCS2 (stereo unspecified)	i	i	i	i
Cc1noc(C)c1COc1ccc(C(=O)OCC(=O)N2CC3(C)CC2CC(C)(C)C3)cc1 (stereo unspecified)	18µM	?	i	i
CN1CCN(c2ccc(NC(=O)c3cccs3)cc2)CC1	i	i	i	nt
CC(C(=O)Nc1ccc2c(c1)OCCO2)N(C)CC(=O)Nc1ccccc1Br (stereo unspecified)	i	i	i	i
CCOC(=O)c1cc(-c2ccc(F)cc2)n(CCC(=O)NCc2ccc(C)cc2)c1C	21µM	?	i	i
OC[C@@H]1CN(Cc2cccs2)C[C@H](n2cnc3c(NCc4ccco4)ncnc32)O1	i	i	nt	i
O=C(Nc1ccc(F)cc1)C(c1ccccc1)N1CCN(c2ccncc2)CC1 (stereo unspecified)	?	i	nt	i
Cn1c(=O)c2nc(NCc3ccccc3)cnc2n(C)c1=O	13µM	?	i	i
CN1CC(c2ccccc2)C2(SC(=S)N(Cc3ccco3)C2=O)C12C(=O)Nc1ccccc12 (stereo unspecified)	11µM	i	i	i
Cc1ccc(NC(=O)c2cc(S(=O)(=O)N3CCCc4ccccc43)ccc2F)cc1F	6.51µM	16.4µM	i	i
CC(C)CCNC(=O)c1nn(C)c2c1CSc1ccccc1-2	18µM	?	i	i
Cc1ccc(N(C)C(=O)c2sc3nc4n(c(=O)c3c2C)CCCC4)cc1C	18.4µM	23.1µM	i	i
Cc1ccc(C)c(N2CCN(S(=O)(=O)c3ccc4c(c3)C(C)(C)C(=O)N4C)CC2)c1	23µM	?	nt	i
CCOc1ccc(NC(=O)CSc2ccc(-c3sc(-c4ccccc4)nc3C)nn2)cc1	?	i	i	i
CC(=O)N1CCc2c(sc3c2c(=O)n(-c2ccccc2)c(=O)n3CC(=O)c2ccc(F)cc2)C1	?	i	i	i
CCOCCc1nn2c(=O)cc(COC(=O)c3ccccc3NC(=O)c3ccccc3F)nc2s1	i	i	i	i
CCOc1cc(N2CCOCC2)c(OCC)cc1NC(=O)CN1C(=O)C2C3C=CC(C3)C2C1=O (stereo unspecified)	i	i	i	i
COc1ccc(-c2c/c(=N\c3nc(-c4ccccc4)c(C)s3)c3ccccc3o2)cc1O	4.1µM	5.8µM	i	i
CCOC(=O)[C@]12CCCC=C1N(CCC1=CCCCC1)C(=O)[C@H](CC(=O)NCC1CCCCC1)C2	?	?	nt	i
CCOc1ccc(CCNC(=O)CN2C(=O)COc3ccc(S(=O)(=O)N4CCC(C)CC4)cc32)cc1	nt	nt	i	i
COc1ccc(C(=O)Nc2ccccc2C(=O)NCc2cccnc2)cc1	?	14.6µM	i	i
